What all share (test): NCI-60 one-dose screen, 48 h (100 = growth as untreated, 0 = no growth, -100 = all killed)
Details in all cases: 10 µM unless noted

The test system of test [1] is NCI-H23 lung.
For test [2], the system named is NCI-H226 lung.
Test [3] has as its system NCI-H322M lung.
Test [4] has as its system HOP-62 NSCLC.
Test [5] relates to NCI-H460 lung.
The test system of test [6] is HOP-92 NSCLC.
For test [7], the system named is NCI-H522 lung.
The test system of test [8] is A549/ATCC NSCLC.
The subject of test [9] is 786-0 renal.
In test [10] the test system is COLO 205 colon.

The panel holds about 83,000 compounds, 20% with a hit somewhere; the sample as a whole holds those more often.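 Results are percent growth after 48 hours of single-concentration exposure. 100 means growth as in untreated cells, lower positive values show inhibition; negative values down to -100 show cell death.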 Unmarked numbers belong to inactive results. The source made the active and inactive calls. Rule for the calls: active = growth percent below 10; inactive = the rest.

`N=C(N)c1ccc(-c2ccc(-c3ccc(F)cc3)o2)o1`: the growth in [1] is 44.8%; in test [2], 69.7%; in test [3], 42.4%; in test [4], 38.1%; in test [5] it was -13.7% (active); in test [6], 16.2%. The growth is 37.4% in test [7], 1.43% (active) in test [8], 15.4% in [9] and -76.5% (active) in test [10].
Turning to `C=C(C)[C@@H]1CC[C@]2(C(=O)O)CC[C@]3(C)[C@H](CC[C@@H]4[C@@]5(C)C[C@@H](Cc6cn(CCO[C@@H]7O[C@H](COC(C)=O)[C@H](OC(C)=O)[C@H](OC(C)=O)[C@H]7OC(C)=O)nn6)[C@H](O)C(C)(C)[C@@H]5CC[C@]43C)[C@@H]12`, the growth is 60.5% in test [1]; 81.9% in [2]; 82.7% in [3]; 80.7% in [4]; 62% in [5]; -3.81% (active) in test [6]. In addition, the growth was 64.1% in test [7], 61.8% in test [8], 78.9% in test [9] and 96.5% in test [10].
For the molecule `Cc1cccc2c1NC(=O)C2(c1ccc(O)cc1)c1ccc(O)cc1`, the growth in test [1] is 38%; in test [2] it was 25.2%; in test [3], 10.1%; in test [4], 92%; in test [5], 103%; in [6] it was 48.7%. In addition, the growth is 61.4% in test [7], 71.6% in test [8], 94.8% in test [9] and -4.74% (active) in test [10].
As to `COc1cccc(/C=C/C(=O)c2cc3c(N)c(C(=O)Nc4ccccc4)sc3nc2C)c1`, the growth is 49.6% in test [1]; 55.3% in test [2]; 67.9% in [3]; 13.6% in test [4]; -22.5% (active) in test [5]; 64.4% in test [6]. Moreover, the growth is 7.06% (active) in [7], 34.3% in test [8], -38.2% (active) in [9] and 67.6% in [10].
Turning to `c1ccc(C2=NN[C@H](c3cn(-c4ccccc4)nc3-c3ccccc3)C2)cc1`, the growth is 59.3% in [1]; 25.5% in test [2]; 47.8% in test [3]; -14.5% (active) in [4]; 29% in test [5]; 34.6% in test [6]. In addition, the growth in test [7] is 75.6%; in test [8] it was 17.1%; in [9], 6.85% (active); in test [10] it was 66.5%.
Turning to `COc1cc(NC(C)CCCNC(C)C)c2ncccc2c1OC` (stereo not given), the growth in [1] is 89.5%; in test [2], 95%; in test [3] it was 99.7%; in test [4], 98.3%; in test [5], 98.6%; in test [6] it was 74.6%. The growth in test [7] was 69.6%; in test [8] it was 102%; in [9], 86.8%; in [10], 90.6%.
Take `CC1=C(Nc2ccc(N3CCN(C)CC3)cc2)C(=O)c2cncnc2C1=O`: the growth is 72.6% in test [1]; 99% in [2]; 101% in test [3]; 107% in [4]; 25.2% in test [5]; -28.6% (active) in test [6]. The growth in test [7] was 84.9%; in test [8] it was 92.6%; in [9] it was 107%; in [10], 124%.
Regarding `O=C(CSc1nc2ccc([N+](=O)[O-])cc2[nH]1)Nc1cccc(C(F)(F)F)c1`, the growth in test [1] is 1.74% (active); in test [2], 10.8%; in [3], 50.1%; in test [4], 27.6%; in test [5], 14.4%; in test [6], -28.9% (active). In addition, the growth is 3.44% (active) in test [7], 23.2% in test [8], 23.9% in [9] and 16.8% in test [10].
Consider `Cc1noc(C)c1C(=O)OCc1coc2ccccc2c1=O`, for which the growth in test [1] was 71.3%; in test [2] it was 84.9%; in test [3] it was 96.2%; in [4] it was 87.5%; in test [5], 83.8%; in [6] it was 27.4%. Further, the growth is -15.4% (active) in [7], 89.5% in test [8], 55.4% in test [9] and 66.6% in test [10].
For `COCCn1cc(-c2nc(-c3cc4cccnc4n3CCOC)cs2)c2cc(OC)ccc21`, the growth in test [1] is 61.5%; in test [2], 63.1%; in [3], 39.5%; in test [4] it was 74.7%; in [5] it was 40.2%; in test [6], 47.1%. The growth in test [7] was 16.7%; in test [8], 46%; in test [9], 58.5%; in [10], 44.3%.
Regarding `COc1ccc(/C=N/NC(=O)CCN2c3ccccc3Sc3ccccc32)cc1`, the growth in test [1] was 75.6%; in [2], 86.5%; in test [3], 83.4%; in [4], 75.3%; in [5] it was 85.4%; in test [6] it was 62.7%. Further, the growth in [7] was 62.1%; in test [8], 77.6%; in [9], 91.5%; in test [10] it was 88.5%.
As to `CC(C)(C)[Si](C)(C)O[C@H]1C(=O)C=CN2CC=C[C@@H]12`, the growth in [1] is 93.3% [100 µM]; in [2] it was 94.4% [100 µM]; in test [3] it was 104% [100 µM]; in test [4], 111% [100 µM]; in test [5] it was 103% [100 µM]; in test [6], 93.9% [100 µM]. The growth in test [7] is 91.7% [100 µM]; in test [8] it was 110% [100 µM]; in test [9], 105% [100 µM]; in [10], 122% [100 µM].

The record behind these values is PubChem BioAssay (NCI).
